This is a sample that favours compounds with a hit; in the whole collection about 2.7% have one here.
ANO1 activ = TMEM16A chloride channel activators or potentiators, primary screen, cell-based, HTS; Anoctamin-1 (Mus musculus), Q8BHY3; HEK293 TMEM16A/YFP-H148Q/I152L, iodide quench fluorescence; active compounds read low; B-score at 10 µM; actives 0.3% (n = 340,000); AID 623877, 2012;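 active = fluorescence-ratio B-score plate-corrected deviation score at least 3 library SD below zero, with starting fluorescence score within 5 deviations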;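 note: channel opened by trigger with iodide after compound preincubation; score built on the fluorescence ratio of max minus min over baseline; more negative score means more quench and so TMEM16A activation or potentiation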
PP5 primary = PP5 phosphatase inhibitors, primary screen, biochemical, fluorescence. Serine/threonine-protein phosphatase 5 (Homo sapiens), P53041. AID 1987, 2009. purified PP5c, OMFP substrate fluorescence. inhibition, % at 6.7 µM. actives 0.18% (n = 320,000);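 active = inhibition above the campaign's mean inhibition across all tested compounds plus 3 SD, cut at about 9.5% in these data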;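 note: 0% = DMSO only and 100% = 100 µM cantharidin control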
Target sequence (P53041 whole entry, looked up): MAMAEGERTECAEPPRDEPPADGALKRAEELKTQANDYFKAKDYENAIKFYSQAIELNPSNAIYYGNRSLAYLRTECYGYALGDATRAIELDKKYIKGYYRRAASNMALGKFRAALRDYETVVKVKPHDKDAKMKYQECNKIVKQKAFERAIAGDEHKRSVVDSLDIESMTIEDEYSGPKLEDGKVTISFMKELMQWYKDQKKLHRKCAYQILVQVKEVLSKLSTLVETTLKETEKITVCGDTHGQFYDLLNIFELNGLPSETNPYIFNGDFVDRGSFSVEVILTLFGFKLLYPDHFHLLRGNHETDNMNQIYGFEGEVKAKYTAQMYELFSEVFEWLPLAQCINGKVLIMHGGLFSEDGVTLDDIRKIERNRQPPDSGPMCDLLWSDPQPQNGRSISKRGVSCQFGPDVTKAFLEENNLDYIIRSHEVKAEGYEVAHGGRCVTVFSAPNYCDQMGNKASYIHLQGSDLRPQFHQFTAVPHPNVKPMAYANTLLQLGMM
ANO1 block = TMEM16A chloride channel inhibitors, primary screen, cell-based, HTS; actives 1.2% (n = 310,000); Anoctamin-1 (Mus musculus), Q8BHY3; normalized B-score (activity score, 25-100; higher = stronger inhibition) at 10 µM; HEK293 TMEM16A/YFP iodide influx fluorescence, ionomycin;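 active = ratio plate-corrected score three or more library SD toward inhibition, starting fluorescence score within five deviations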;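 note: score derived from kinetic fluorescence span divided by baseline fluorescence per well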
FID counter = compounds displacing fluorescent DNA intercalator, primary screen, artefact control for HCV NS3 helicase inhibitor project, biochemical, FID fluorescence. DNA fluorescent intercalator displacement. inhibition, % at 7.9 µM. actives 0.17% (n = 290,000). AID 1845, 2009; in the data active = inhibition above about 37%;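 note: 0% = vehicle and 100% = reference compound; higher means more ethidium bromide displaced from hairpin DNA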
PREPL inh = PREPL enzyme inhibitors, primary screen, biochemical, fluorescence polarization; actives 0.68% (n = 320,000); recombinant PREPL, fluorescence polarization activity-based probe; Prolyl endopeptidase-like (Homo sapiens), Q4J6C6; inhibition, % at 5.96 µM; AID 2751, 2010; in the data active = inhibition above about 43%;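 note: 0% = enzyme with DMSO and 100% = wells lacking enzyme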
PP1 inh = PP1-alpha phosphatase inhibitors, primary screen, counter-screen for PP5 inhibitor project, biochemical, fluorescence, OMFP substrate, single point | actives 0.9% (n = 320,000) | purified PP1alpha | AID 2235, 2010 | Serine/threonine-protein phosphatase PP1-alpha catalytic subunit (Homo sapiens), P62136 | inhibition, % at 6.7 µM;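 active = inhibition above the mean inhibition of all tested compounds plus 3 SD, computed separately for each screening campaign, cut at about 15% in these data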
TMEM16A reconf = TMEM16A chloride channel inhibitors, confirmation, cell-based, re-confirmation | HEK293 TMEM16A/YFP-H148Q, iodide quench fluorescence; ionomycin added to raise cell calcium | AID 652189, 2013 | shares compounds with ANO1 block | actives 39% (n = 2,300) | inhibition, % at 10 µM;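 active = mean duplicate percent inhibition, scaled so buffer wells are 0 and the reference blocker 100, over three buffer SD above buffer mean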
TMEM16A Ca cntr = calcium mobilization in TMEM16A/YFP HEK293 cells, confirmation, counter-screen for TMEM16A inhibitor project. AID 652231, 2013. shares compounds with ANO1 block. Fluo4 calcium mobilization. calcium response (% of ionomycin), % at 10 µM. actives 2% (n = 2,300);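 active = duplicate-averaged calcium signal over 20% of the ionomycin maximum, relative to buffer baseline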;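 note: each well's signal is peak minus trough fluorescence divided by its pre-addition baseline; 0% = buffer wells and 100% = ionomycin wells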
Parental YFP cnt = iodide YFP quench changes in parental YFP-HEK293, counter-screen for TMEM16A inhibitor project, cell-based | ionomycin | 2,300 tested, under 10 active | shares compounds with ANO1 block | YFP ratio F(max-min)/F0 at 10 µM | AID 652233, 2013;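 active = yellow fluorescent protein signal ratio exceeding the buffer control mean by over 5 SD of those controls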;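 note: ratio is mean of duplicate wells from kinetic YFP trace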
ClC-1 inh = ClC-1 chloride channel inhibition, selectivity assay for TMEM16A inhibitor project, cell-based, voltage-dependent ClC-1. ratio percent, % at 10 µM. CHO ClC-1-YFP, iodide influx fluorescence quench; iodide control reads 0, buffer control 100. shares compounds with ANO1 block. 2,300 tested, under 10 active. AID 652236, 2013;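 active = duplicate-mean ratio percent above the mean of iodide-only control wells, which defines zero, plus 5 of their SD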;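 note: higher percent means stronger block of ClC-1 iodide influx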
* = called active by the depositor; i = inactive; x = no result shown; ! = not confirmed by another sample.

SMILES | ANO1 activ | PP5 primary | ANO1 block | FID counter | PREPL inh | PP1 inh | TMEM16A reconf | TMEM16A Ca cntr | Parental YFP cnt | ClC-1 inh
Cn1c(C(=O)N2CCN(c3ccc(Cl)cc3)CC2)cc2c(=O)[nH]c3ccccc3c21 | i | 2.3 | i | -5.9 | -49.5 | 0.9 | x | x | x | x
O=C(N/N=C/c1ccc(COc2ccc(Br)cc2)o1)c1ccc2c(c1)OCO2 | i | x | x | -10.8 | x | x | x | x | x | x
CCCCOC(=O)Nc1nnc(COc2ccccc2)s1 | i | 2.0 | 25* | -11.7 | -3.8 | -3.5 | i | i | -0.825 | -15.5
CCN1CCN(CCCNC(=O)c2ccc(/C=C3/Sc4ccccc4N(Cc4ccccc4F)C3=O)cc2)CC1 | i | 2.5 | i | 25.6 | -4.4 | -0.7 | 25.0%* | i | -1.27 | -6.5
CN=c1nc(-c2ccccc2)n(-c2ccccc2)s1 | i | 5.0 | 25* | x | -18.6 | -9.0 | i | i | -0.804 | -4.0
Cc1ccccc1C(=O)N1CCN(c2ccc(NC(=O)c3ccco3)cc2Cl)CC1 | i | 4.2 | 100* | -35.9 | 2.8 | -2.4 | i | i | -1.01 | -6.5
Cc1ccc(N2CCN(CC(O)COC3CCCCC3)CC2)cc1 (stereo not drawn) | i | 2.2 | 25* | -4.7 | 10.6 | 4.5 | i | i | -1.36 | -5.0
CCCC(CCC)C(=O)Nc1c[nH]c(=O)[nH]c1=O | i | -1.7 | 100* | -5.3 | 4.1 | -4.8 | i | i | -0.987 | -21.5
C/C(=N\NC(=O)c1cccc(Cl)c1)C1C(=O)c2ccccc2C1=O | i | 4.0 | 100* | -5.5 | -0.4 | 3.4 | i | i | -1.11 | -13.5
COc1cccc(C2=CC(c3ccccc3)n3nnnc3N2)c1 (stereo not drawn) | i | 3.4 | i | -6.2 | -66.6 | 0.5 | x | x | x | x
CCC1c2ccc(C)n2CCN1C(=O)Nc1ccccc1C(=O)OC (stereo not drawn) | i | -0.3 | i | -5.5 | 10.5 | -2.8 | i | i | -1.12 | -13.5
Cc1cc(C)c(C#N)c(N2CCN(CCOc3ccc(Cl)cc3)CC2)n1 | i | 4.5 | 25* | 4.8 | -1.5 | -0.6 | i | i | -1.09 | -11.5
COc1ccccc1C(C)Nc1nc(-c2cccnc2)nc2ccccc12 (stereo not drawn) | i | 0.8 | i | -20.5 | -13.9 | 6.2 | x | x | x | x
C1CCC(C(CC2CCCCN2)C2CCCCC2)CC1 (stereo not drawn) | i | 1.1 | 25*! | 22.1 | -35.5 | 1.4 | i | i | -1.12 | -9.5
CC(C)CN1C(=O)C(=O)N(CC(=O)N(C)CC(=O)Nc2ccc(F)cc2)C1=O | i | -0.6 | x | x | 6.2 | -8.4 | x | x | x | x
CCOC(=O)c1c(S(=O)(=O)Nc2ccccc2OCC)c(C)n(C)c1C | i | -1.0 | i | -9.7 | 2.1 | -1.0 | x | x | x | x
CCC(C)NC(=O)C1CCC(CNS(=O)(=O)c2ccccc2)CC1 (stereo not drawn) | i | 0.5 | i | -19.3 | -10.2 | 1.5 | i | i | -0.863 | 0.5
CCOC(=O)C1Nc2ccc(Br)cc2C2C=CCC12 (stereo not drawn) | i | 0.8 | i | 0.3 | 9.1 | 11.1 | x | x | x | x
COc1ccccc1N1CCN(c2cc(=O)n(-c3ccccc3Cl)c(=O)[nH]2)CC1 | i | -1.9 | 100* | -26.9 | 4.5 | -4.6 | i | i | -1.02 | -7.5
CCN(CC)C(=O)C1CCCN(c2ccc([N+](=O)[O-])cc2/C=N/NC(=O)c2cccc(Br)c2)C1 (stereo not drawn) | i | 4.1 | 100* | -1.4 | 23.6 | 17.2* | i | i | -0.86 | -12.0
COc1cc(-c2noc(C)c2C#Cc2ccsc2)cc(OC)c1OC | i | -0.3 | 100* | -27.2 | 3.7 | 3.7 | 28.0%* | i | -1.38 | -5.0
COc1ccc(C)c2sc(N(CCCN(C)C)C(=O)c3ccc(S(=O)(=O)N4CCc5ccccc5C4)cc3)nc12 | i | 1.8 | i | x | 17.0 | 5.2 | x | x | x | x
C=C1C(=O)OC2C=C(CO)C3OC3C3OC3(C)CC(OC(=O)/C(=C/C)COC(C)=O)C12 (stereo not drawn) | i | x | x | x | x | x | x | x | x | x
COc1ccc(Cn2c(=O)[nH]c3cc(C(=O)N4CCN(Cc5ccccc5)CC4)ccc3c2=O)cc1 | i | 4.3 | 25* | -11.5 | -11.2 | 0.8 | i | i | -1.13 | -15.5
CCOC(=O)c1c(NC(=O)CSc2nnc(-c3ccco3)o2)sc(C)c1C | i | 3.1 | i | -9.3 | -2.5 | 4.6 | x | x | x | x
SMILES | ANO1 activ | PP5 primary | ANO1 block | FID counter | PREPL inh | PP1 inh | TMEM16A reconf | TMEM16A Ca cntr | Parental YFP cnt | ClC-1 inh
CCCOC(=O)/C(C(N)=NCc1ccccc1)=C(\O)OCCC | i | 3.7 | 100* | -19.7 | 7.4 | 2.7 | i | i | -0.869 | -9.5
CC1Cc2cc(S(=O)(=O)N3CCCCC3)ccc2N1C(=O)C1CCC1 (stereo not drawn) | i | 2.2 | i | -56.1 | 4.8 | 0.4 | x | x | x | x
O=C(Nc1cc(Cl)cc2c1-c1ccc(Cl)cc1C2O)C(Cl)Cl (stereo not drawn) | i | x | x | x | x | x | x | x | x | x
O=C(N/N=C/c1c[nH]c2ccccc12)C1CC1c1ccccc1 (stereo not drawn) | i | 6.3 | 25* | 2.5 | 7.6 | 5.2 | 46.5%* | i | -0.691 | -10.0
C[C@H](NC(=O)c1nc[nH]c1C(=O)N[C@@H](CCCCNC(=O)OC(C)(C)C)C(=O)OC(C)(C)C)C(=O)OCc1ccccc1 | i | 9.1 | i | -58.4 | -13.9 | 11.3 | x | x | x | x
CSCC[C@H](NC(=O)OC(C)(C)C)C(=O)N1CCC(C(=O)NCC(=O)Nc2ccc(C)cc2)CC1 | i | 4.3 | i | -45.2 | 0.9 | -3.1 | i | i | -0.934 | -16.0
Cc1noc(C)c1COc1cccc(C(=O)NCCc2c[nH]c3ccccc23)c1 | i | -1.0 | 25* | -23.0 | -20.0 | -0.4 | i | i | -1.14 | -3.0
CCCOc1ccc(C(=O)NNC(=S)NC(=O)c2ccco2)cc1 | i | 3.5 | 100* | -16.9 | 8.6 | 6.1 | 43.0%* | 62.0%* | -1.04 | -10.0
